# Hits are enriched below; roughly 3.1% of the tested compounds scored in any of these assays.
# TrxR1 substrate: substrates of rat thioredoxin reductase 1; purified TrxR1 substrate turnover, NADPH consumption readout; Potency, µM (doses to about 114 µM), for the others: at the top dose activity change, negative = substrate turnover; 390,000 tested, 0.01% active; AID 588456; note: % is set by controls: 0 for no effect and ±100 for the full control effect; nearly all actives have a fitted effect of over 50% in size
#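 Rat TrxR1, dispensed at 90 nM, was prereduced with 400 uM NADPH (final) for 5 min at ~22 deg C, then incubated with compound 15 min before 400 uM selenite. A first-read NADPH fluorescence drop versus no-compound background flagged substrates.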
# Mito fusion act: blocks mitochondrial division or promotes mitochondrial fusion. Potency, µM (highest dose often 46.1 µM), for the others: at the top dose growth rescue (activation), actives largely listed as activators. AID 485298. S. cerevisiae fusion-defective mutant growth rescue, CellTiterGlo 48 h. 320,000 tested, 0.23% active; note: % of control where 0% means no effect; nearly all actives have a fitted effect of over 45% in size
#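 Yeast fusion mutant, YPEG (non-fermentable carbon), compound, 48 h at 37C non-permissive; CellTiterGlo added, 10 min RT, luminescence read. Rescued growth = division inhibition.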
# A549 viability: A549 cytotoxicity, counter-screen for Nrf2 inhibitors | A549 ARE-Fluc cells, CellTiter-Fluor viability, 18-24 h | Potency, µM (highest dose often 46 µM), inactives show at the top dose activity change, negative = cytotoxicity, hits mostly inhibitors | 390,000 tested, 0.16% active; note: % is set by controls: 0 for no effect and ±100 for the full control effect
#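 A549 ARE-Fluc cells in 5% FBS OPTI-MEM, 5000 cells/well, rested 2 h then exposed to compounds in concentration-response for 18-24 h at 37 °C. Viability by CellTiter-Fluor fluorescence (Ex 405/Em 525) after 30 min; luciferase luminescence (BugLite, 15 min, RT) read afterwards.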
# TrxR1 inh: inhibitors of rat thioredoxin reductase 1. O89049. recombinant rTrxR1, NADPH fluorescence consumption, selenite substrate. Potency, µM (highest dose often 114 µM), inactives show at the highest dose activity change, negative = inhibition, actives largely listed as inhibitors. 390,000 tested, 1% active. AID 588453; note: % is set by controls: 0 for no effect and ±100 for the full control effect; nearly all actives have a fitted effect of over 65% in size
#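 Rat TrxR1 (90 nM in the dispensed reagent) was pre-reduced with 400 uM NADPH for 5 min at room temperature, then incubated with compound for 15 min. After 400 uM selenite was added, NADPH fluorescence (Ex 340/Em 450 nm) was followed for 8 min.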
# IDH1 R132H inh: blocks human mutant IDH1 R132H enzyme; O75874; Potency, µM (titrated, usually from 76.6 µM), without a hit: at the highest dose activity change, negative = inhibition, hits mostly inhibitors; IDH1-R132H enzyme, NADPH consumption, diaphorase/resazurin fluorescence; 390,000 tested, 0.093% active; AID 602179; note: % is set by controls: 0 for no effect and ±100 for the full control effect; nearly all actives have a fitted effect of over 65% in size
# Target sequence (O75874 whole entry R132H, stated change not applied): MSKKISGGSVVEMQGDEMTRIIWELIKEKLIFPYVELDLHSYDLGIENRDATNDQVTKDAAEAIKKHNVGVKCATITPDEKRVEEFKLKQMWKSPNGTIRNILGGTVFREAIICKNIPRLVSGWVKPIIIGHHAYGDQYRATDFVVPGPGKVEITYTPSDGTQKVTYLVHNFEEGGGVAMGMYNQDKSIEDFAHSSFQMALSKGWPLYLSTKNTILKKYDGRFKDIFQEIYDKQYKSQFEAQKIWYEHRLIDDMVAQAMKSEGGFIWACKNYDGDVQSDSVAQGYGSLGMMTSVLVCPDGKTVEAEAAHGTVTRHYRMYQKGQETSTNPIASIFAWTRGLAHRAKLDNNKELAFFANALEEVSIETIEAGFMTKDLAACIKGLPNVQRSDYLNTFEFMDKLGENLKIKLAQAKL
#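 IDH1-R132H (0.5 ug/mL dispensed) in pH 7.5 Tris buffer was preincubated 30 min with compound, then given a substrate mix of 0.016 mM NADPH and 2 mM alpha-KG for 80 min at room temperature; remaining NADPH was read by diaphorase/resazurin fluorescence.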
# Nrf2 inh: blocks Nrf2 signaling; A549 ARE-Fluc reporter, luciferase luminescence, 18-24 h; Potency, µM (highest dose often 46 µM), without a hit: at the highest dose activity change, negative = inhibition, hits mostly inhibitors; 360,000 tested, 2.1% active; AID 504444; note: % is set by controls: 0 for no effect and ±100 for the full control effect; nearly all actives have a fitted effect of over 60% in size
#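 Quantitative HTS in A549 cells stably bearing an antioxidant response element-firefly luciferase construct. Inhibition of Nrf2-driven transcription was scored by luminescence after 18-24 h of compound exposure at 37 °C.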
# Starred values were filed as active, the others as inactive; i = inactive; ? = inconclusive; . = no result given; [ ] = dose if it differs, or a comment. Calls come from the whole dose curve; as a rule, active = well fitted curve in the direction sought with a large enough effect; inconclusive = small, poorly fitted or top-dose-only effect, or another doubt; inactive = no such curve, though single readings can be large; an effect the other way counts as inactive or inconclusive. Potency is the fitted concentration of half-maximal effect.
SMILES,TrxR1 substrate,Mito fusion act,A549 viability,TrxR1 inh,IDH1 R132H inh,Nrf2 inh
CC(=O)N1CCN(c2ccc(NCc3cccc(C)c3)cc2)CC1,4.5%,-5.7%,-3.3%,-4.3%[57.1 µM],.,14.6µM*
Cc1ccc(-n2ncc(C(=O)NCc3ccc4c(c3)OCO4)c2C2CCN(C(=O)OC(C)(C)C)CC2)c(C)c1,-0.1%,.,-2.2%,17.2%,-1.7%,?
Cc1cc(NCc2ccccn2)n2ncc(-c3ccc(Cl)cc3)c2n1,72.5%,4.6%,-15.2%,74.6%,2.1%,?
CN(C)c1ccc(/C=C/c2ccnc3c(-c4ccccc4)cccc23)cc1,0.7%,.,.,25.1%,.,.
COc1ccc(-c2noc(-c3ccc(N4CCC(C)CC4)c([N+](=O)[O-])c3)n2)cc1OC,-5.7%,.,-16.5%,-6.5%,5.9%,20.6µM*
O=C(CCNc1cc(Cl)cc(Cl)c1)c1ccco1,2.2%,-9.8%,1.4%,8.91µM*,6.8%,13.4%
Cc1cc2c(N3CCCCC3C)ncnc2s1 (stereo unspecified),-1.4%[57.1 µM],-1.6%,-13.5%,-12.0%,1.2%,20.6µM*
CCCS(=O)(=O)c1c(S(=O)(=O)CCC)c2ccccn2c1C(=O)OC,12.1%,-0.3%,-6.9%,39.8µM*,6.4%,15.8%
C=CCCC1CN(Cc2ccco2)S(=O)(=O)c2c(F)cccc2O1 (stereo unspecified),-2.6%,.,12.3%,39.8µM*,-3.3%,12.0%
COc1ccc(NC(=O)CSc2ncccc2C(=O)OC(C)C)cc1OC,7.3%[57.1 µM],5.4%,1.0%,24.7%[57.1 µM],0.7%,9.2µM*
Cc1csc(NC(=O)CSCc2c(C)noc2C)n1,-5.1%[57.1 µM],-2.9%,1.5%,4.6%,-4.7%,1.1%
CCOc1ccc(C(=O)Nc2cnn(Cc3ccc(Cl)c(Cl)c3)c2)cc1,-1.2%,-7.0%,?,-0.6%,1.6%,23.1µM*
COC(=O)Cc1c(C)c2ccc3c(c2oc1=O)CN(Cc1ccc(C)cc1)CO3,i,.,20.5%,35.5µM*,13.7%,3.8%
Cc1ccc(N2CCN(/N=C/c3cccnc3)CC2)cc1,0.4%,-4.3%,-0.2%,7.6%,9.0%,?
CCCCN(CCCC)C(=O)CN(C)S(=O)(=O)c1ccc2c(c1)c(=O)n(C)c(=O)n2C,1.3%,.,1.3%,0.6%,9.0%,14.1%
CCC(=O)N1CCc2cc(Br)cc(S(=O)(=O)CCC(=O)N3CCN(c4cc(C)ccc4C)CC3)c21,1.4%,.,0.5%,28.0%,-3.3%,-1.3%[9.27 µM]
O=C(CCl)Nc1ccccc1Sc1ccccc1,-3.2%,-5.0%,-14.9%,39.8µM*,6.2%,-5.2%
COc1ccc2cc3cc(C(=O)Nc4ccccc4N4CCN(C)CC4)oc3nc2c1,8.7%,-0.6%,-7.5%,13.1%,9.1%,-16.6%
CC(=O)NCCNC(=O)CCCc1nnc2n(CC(C)C)c(=O)c3sccc3n12,2.9%,.,7.2%,11.7%,11.7%,10.0%
O=C(NCc1cccnc1)c1nn(-c2ccc(Cl)cc2)nc1CO,40.5%,.,-1.1%,15.4%,-3.6%,-25.7%
NC(=O)c1ccccc1NC(=S)NC(=O)c1ccc(Br)o1,-9.3%,-0.7%,0.1%,25.1µM*,2.9%,?
CC(=O)c1cccc(-n2nnnc2SCC(=O)Nc2ccccc2N2CCCCC2)c1,-3.8%,?,-15.2%,6.9%[57.1 µM],-1.7%,23.1µM*
C[N+]1(CC(=O)c2ccc(I)cc2)CCOCC1,0.3%[57.1 µM],.,.,-13.8%[57.1 µM],.,.
Cc1ccccc1S(=O)(=O)NC1OC(=O)C(Cl)=C1Cl (stereo unspecified),-7.7%,-1.6%,0.1%,12.6µM*,1.0%,4.5%
COc1ccc(C#Cc2c(-c3ccccc3)n(-c3ccccc3)c3ccc(CO)cc23)cc1,128.3%,.,-4.5%,35.5µM*,-8.7%,1.4%
SMILES,TrxR1 substrate,Mito fusion act,A549 viability,TrxR1 inh,IDH1 R132H inh,Nrf2 inh
CCC(=O)Nc1c(S(=O)(=O)c2ccc(C)cc2)c2nc3ccccc3nc2n1C(C)c1ccccc1 (stereo unspecified),36.5%,18.3%,?,-1.4%,2.2%,?
CCOC(=O)C1=C(C)NC(=S)NC1c1ccco1 (stereo unspecified),-4.6%,-2.3%,17.0%,50.1µM*,-9.6%,?
COc1ccc(NC(=O)C23CC4CC(C2)CC(c2ccc(C)cc2)(C4)C3)cc1,-8.5%,21.1%,-18.0%,-2.3%,6.8%,16.4µM*
COc1ccc(/C=C/C(=O)Nc2ccc(OC)nc2)cc1,-6.5%,0.0%,1.6%,-1.4%,4.9%,?
CC(C)CCNC(=O)c1ccc2c(c1)NC(=O)C(C(C)C)N2 (stereo unspecified),-7.3%,.,-1.7%,1.8%,0.1%,-15.3%
Cc1cc(NCc2ccccn2)n2nc(C)c(-c3ccc(Cl)cc3)c2n1,49.1%[57.1 µM],8.4%,-29.0%,33.0%[57.1 µM],-6.7%,16.4µM*
O=C(/C=C/c1ccc(Br)cc1)c1ccco1,4.1%[57.1 µM],-0.7%,-4.9%,-38.7%,12.4%,-7.2%
